According to publication PMC4336329 (PLoS ONE, 2015):
Among all 310,000 compounds or so, about 14,000 (4.5%) showed an effect of 50% or more. Effects have a minus sign here. The sample holds strong results, similar compounds and a random draw of the others, so the mix is not that of the screen.

Each compound was assayed against human ether-à-go-go-related gene (hERG) potassium channel (human, UniProt Q12809) (assay: primary screen, population patch clamp on CHO cells stably expressing hERG; higher = less effect of the substance).
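Also: peak tail current of the secondary pulse compared with the same well before compound.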

Sequence of human ether-à-go-go-related gene (hERG) potassium channel (Q12809 whole entry, looked up): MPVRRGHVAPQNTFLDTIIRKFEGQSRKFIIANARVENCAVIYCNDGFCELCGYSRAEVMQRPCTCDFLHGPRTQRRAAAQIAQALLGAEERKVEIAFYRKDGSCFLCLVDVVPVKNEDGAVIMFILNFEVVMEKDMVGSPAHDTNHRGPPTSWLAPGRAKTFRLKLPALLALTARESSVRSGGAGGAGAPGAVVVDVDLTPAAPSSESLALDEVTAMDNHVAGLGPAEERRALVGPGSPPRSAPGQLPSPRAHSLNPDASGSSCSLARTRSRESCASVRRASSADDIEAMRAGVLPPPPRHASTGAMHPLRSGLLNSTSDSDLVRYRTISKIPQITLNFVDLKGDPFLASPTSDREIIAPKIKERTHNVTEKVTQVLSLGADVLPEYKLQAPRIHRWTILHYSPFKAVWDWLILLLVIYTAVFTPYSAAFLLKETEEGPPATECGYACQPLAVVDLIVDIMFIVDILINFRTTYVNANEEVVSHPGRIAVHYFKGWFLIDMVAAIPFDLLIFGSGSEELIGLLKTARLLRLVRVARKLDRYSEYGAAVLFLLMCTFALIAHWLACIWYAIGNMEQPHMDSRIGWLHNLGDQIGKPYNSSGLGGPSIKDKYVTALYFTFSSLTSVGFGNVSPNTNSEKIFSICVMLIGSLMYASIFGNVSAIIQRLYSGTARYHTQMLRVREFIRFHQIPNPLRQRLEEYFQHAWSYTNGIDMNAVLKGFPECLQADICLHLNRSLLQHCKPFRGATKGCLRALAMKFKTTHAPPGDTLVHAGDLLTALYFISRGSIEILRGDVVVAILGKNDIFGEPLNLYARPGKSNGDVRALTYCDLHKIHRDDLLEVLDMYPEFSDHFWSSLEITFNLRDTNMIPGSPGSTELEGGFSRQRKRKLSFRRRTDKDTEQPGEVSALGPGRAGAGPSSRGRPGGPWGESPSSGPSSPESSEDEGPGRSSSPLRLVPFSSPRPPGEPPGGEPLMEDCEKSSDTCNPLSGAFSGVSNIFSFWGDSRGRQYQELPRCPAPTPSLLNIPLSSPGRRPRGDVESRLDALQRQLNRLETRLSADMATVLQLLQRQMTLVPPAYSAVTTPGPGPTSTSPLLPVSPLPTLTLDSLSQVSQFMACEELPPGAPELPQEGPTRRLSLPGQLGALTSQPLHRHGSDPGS

Row | Structure (SMILES) | hERG current change (%, negative = inhibition) at 10uM
1 | CCOc1ccc(OCC)c(NC(=O)C2CCN(c3nn4c(=O)cc(C)nc4s3)CC2)c1 | -30.5%
2 | O=c1c2ccccc2[nH]c(=S)n1CCN1CCCC1 | -19.1%
3 | Clc1ccc(-c2nc(NCCN3CCOCC3)c3ccccc3n2)cc1 | -15.6%
4 | Cc1ccc(OCCOC(=O)c2c(-c3ccccc3)noc2C)cc1 | 7.59%
5 | Cc1c(Br)cc(C(=O)N2CCCC2)c(C)c1C | 0.525%
6 | COc1ccc2c(c1)[nH]c1c(=O)n(/N=C/c3ccc(OC)c(CN4CCCC4)c3)cnc12 | -71.1%
7 | COc1ccc(-n2ncc3c(=O)n(CC(=O)N(C(C)C)C(C)C)cnc32)cc1 | 0.562%
8 | O=C(c1ccccc1)c1cccn1CC(=O)N1CCN(C2CCCCC2)CC1 | -52.6%
9 | CC(=O)c1ccc(-n2cc(-c3ccc(C(C)(C)C)cc3)[n+]3c2SCCC3)cc1.[Br-] | -30.1%
10 | CC(C)c1ccc(N2C=Nc3ccc(C(C)C)cc3C2)cc1 | -9.45%
11 | CN(CC(=O)Nc1ccc(F)cc1)C(=O)COC(=O)C1=COCCO1 | -20%
12 | O=C(CCc1nnc(C2CCCCC2)o1)N1CCN(C2CCCCC2)CC1 | 10.4%
13 | O=C(CCc1nc(-c2ccccc2)no1)NCc1ccccc1CN1CCOCC1 | -10.5%
14 | Cc1sc2ncnc(NCC(C)(C)N3CCOCC3)c2c1C | -71.7%
15 | CC1(C)CC(=O)C(C=NCCN2CCN(C3CC(=O)N(c4ccc(Br)cc4)C3=O)CC2)=C(O)C1 (stereo not drawn) | -19.3%
16 | OCCN(CCO)CC(O)COc1ccc(Br)cc1 (stereo not drawn) | 3.82%
17 | COc1ccc(S(=O)(=O)n2c(CCN3CCOCC3)nc3ccccc32)cc1 | -59.2%
18 | O=C(Nc1ccccc1Cc1ccccc1)c1ccccc1F | -4.48%
19 | CCOCCCNCC(O)c1ccccc1.O=C(O)C(=O)O (stereo not drawn) | 3.55%
20 | CCOc1ccc(CCNC(=O)C2CCN(S(=O)(=O)N3CC(C)CC(C)C3)CC2)cc1OCC (stereo not drawn) | 20.7%
21 | N#Cc1nc(Cc2ccccc2)oc1NCCCn1ccnc1 | -31.5%

Row | Structure (SMILES) | hERG current change (%, negative = inhibition) at 10uM
22 | CSc1ncc(/C=C2/C(=O)NC(=O)N(C)C2=O)cn1 | 18.8%
23 | Cc1cnc(C(=O)N2CCCC(N3CCN(c4cccc(C(F)(F)F)c4)CC3)C2)cn1 (stereo not drawn) | -39.7%
24 | CCc1ccc2[nH]c(=O)c(CN(CCN(CC)CC)C(=O)NC3CCCCC3)cc2c1 | -66.6%
25 | O=C(Nc1ccc(Br)cc1)Nc1ccccc1Cl | 19.7%
26 | CC(=O)N(Cc1cc2c(C)cc(C)cc2[nH]c1=O)C1CCCCC1 | 8.13%
27 | COc1cc(NC(=O)CN(C)S(=O)(=O)c2ccc3c(c2)CCC(=O)N3)cc(OC)c1 | -23.9%
28 | Cc1nnc(NC(=O)CSc2ccc(-c3ccco3)nn2)s1 | 9.75%
29 | COc1cccc(C(=O)NNC(=O)c2ccccc2-n2cccc2)c1 | 34.4%
30 | COc1cccc(C(=O)C2CN(c3ccccc3)CC2c2ccc(Cl)cc2)c1 (stereo not drawn) | 5.04%
31 | CC(=O)c1cccc(NC(=O)CSc2n[nH]c(-c3ccncc3)n2)c1 | 10.5%
32 | COc1ccc(N2CCN(C(=O)CSc3ccc([N+](=O)[O-])cc3)CC2)cc1 | -68.4%
33 | CCC(=O)NC(C)C(c1cccs1)N1CCN(Cc2ccccc2)CC1 (stereo not drawn) | -11.6%
34 | CCOc1ccc(C(CC(=O)O)NC(=O)COc2ccccc2OC)cc1OC (stereo not drawn) | 26.4%
35 | COc1cc(CNCCc2ccccc2)ccc1OCc1ccc(Cl)nc1.Cl | -39.5%
36 | COc1ccc(-n2c(/C=C/c3ccc4c(c3)OCO4)nc3ccccc3c2=O)cc1 | -55.3%
37 | COc1ccc2c(c1)C=C(C(=O)OCc1cccnc1)CO2 | 3.63%
38 | CCOC(=O)c1[nH]c2ccc(Br)cc2c1NC(=O)CCN1CCCC(C)(C)C1 | -75.7%
39 | O=C(Nc1ccc(N2CCCCC2)c(Cl)c1)c1ccc2c(c1)OCCO2 | -1.06%
40 | Cc1ccc2c(c1)N(C(=O)CCC(=O)N1CCN(c3ccccn3)CC1)CC(C)O2 (stereo not drawn) | -46.1%
41 | O=C(Nc1ccc(CN2CCCCC2)cc1)c1cc(Br)ccc1Cl | -20.3%
42 | Cc1ccc2nsnc2c1NC(=O)c1ccc([N+](=O)[O-])o1 | 13.1%

Row | Structure (SMILES) | hERG current change (%, negative = inhibition) at 10uM
43 | CC(=O)Nc1ccc(N(C(=O)CNC(=O)c2cccs2)C(C(=O)NCC2CCCO2)c2ccccc2)cc1 (stereo not drawn) | 13.2%
44 | Cn1c(=O)c2c(nc(N/N=C/c3cccnc3)n2Cc2ccccc2)n(C)c1=O | -51.2%
45 | Cc1cc(Cl)c(S(=O)(=O)NCC2CCCO2)cc1OCC(N)=O (stereo not drawn) | 4.47%
46 | CCn1cc(C(=O)N2CCc3ccccc32)c(=O)c2cc(S(=O)(=O)N3CCCCCC3)ccc21 | -67.1%
47 | COc1ccc(C2=CSC3=NCCN23)cc1[N+](=O)[O-] | -26.1%
48 | CN1CCN(Cc2nnc(-c3ccccc3)o2)CC1 | 22.7%
49 | O=C(NCCCN1CCCC1)c1cc(Sc2ccc(F)cc2)nc2ccccc12 | -74.1%
50 | COC(=O)c1cc(C)nc2c1C(=O)C(=O)C=C2N1CCOCC1 | -2.1%
51 | O=C1NC(=O)C(CCc2ccncc2)(CCc2ccncc2)C(=O)N1C1CCCCC1 | -75.3%
52 | O=C(NC1CC2CCCC(C1)N2Cc1cccs1)c1ccc([N+](=O)[O-])cc1 (stereo not drawn) | -84.3%
53 | CCN(CC(=O)Nc1c(F)cccc1F)C(=O)c1csc2c1CCCC2 | 7.01%
54 | CCOc1ccc(CCNC(=O)CCC(=O)N2CCOc3ccccc32)cc1OCC | -7.82%
55 | Cc1cc(Nc2ccc3c(c2)OCCO3)c2cccc(C)c2n1.Cl | -40.7%
56 | CCOC(=O)CCSCC(=O)Nc1cc(C)on1 | -3.91%
57 | CCN(CC(=O)NCc1ccc(F)cc1)C(=O)C(C)Oc1cccc(Cl)c1 (stereo not drawn) | -54.4%
58 | C/C=C(\C)C(=O)NCCN1C2=NC[C@H](C)N2C[C@@H]1Cc1ccc(OC)cc1 | -4.7%
59 | CCCc1nnc(NC(=O)c2c(O)c3cccc4c3n(c2=O)CCC4)s1 | -2.48%
60 | O=C(C1CCN(CC2CC=CCC2)CC1)N(CCc1ccccc1)Cc1ccccc1 (stereo not drawn) | -72%
61 | CC(=O)Oc1cc2c(C(=O)NCCCN3CCOCC3)c(C)oc2c2ccccc12 | -18.2%
62 | O=C(c1ccc(Cl)nc1)N1CCN(C/C=C/c2ccccc2)CC1 | -44.1%
63 | O=c1cc(NC2CCCCCC2)[nH]c(=O)[nH]1 | 4.69%

Row | Structure (SMILES) | hERG current change (%, negative = inhibition) at 10uM
64 | CCOC(=O)C1(CCOC)CCN(Cc2ccc3nonc3c2)CC1 | -10.5%
65 | CC1(C)Cc2c(sc(NC(=O)C(C)(C)C)c2C#N)C(C)(C)N1 | 3.16%
66 | CC12CCC(C(=O)NCCc3ccccc3)(OC1=O)C2(C)C (stereo not drawn) | 9.83%
67 | COC(=O)c1sc(N2C(=O)C(O)=C(C(=O)c3ccc(C)o3)C2c2ccco2)nc1C (stereo not drawn) | -4.73%
68 | CSc1nc2c(ccc3ccccc32)o1 | 12.9%
69 | CN(C)CCCN(C(=O)CCc1ccccc1)c1nc2ccc(Cl)cc2s1.Cl | -24.4%
70 | CCCCC(=O)Nc1ccc(C(=O)N2CCN(C)CC2)cc1 | 6.41%
71 | COc1ccc(S(=O)(=O)NCCSCc2ccccc2C)cc1Br | -1.29%
72 | COc1ccc(CN2CCCC(C(=O)N3CCCC3)C2)c(OC)c1.O=C(O)C(=O)O (stereo not drawn) | -9.41%
73 | CC(C)CC(=O)NC(=S)Nc1nc(-c2cccc3ccccc23)cs1 | 12.7%
74 | COc1ccc(NC(=O)CN2CCN(S(=O)(=O)c3ccc(Cl)cc3)CC2)cc1 | -79.7%
75 | COc1ccc(C(=O)N(C)c2ccccc2C(=O)NCCc2ccccc2)cc1 | -20.2%
76 | O=C(COc1ccccc1Cl)N1CCCC(N2CCN(c3ccc(F)cc3)CC2)C1 (stereo not drawn) | -65.8%
77 | NCC(O)CN(c1ccccc1)c1ccccc1 (stereo not drawn) | 12%
78 | CC(C)(C)c1ccc(NC(=O)N2CCN(c3ccc([N+](=O)[O-])cn3)CC2)cc1 | -9.81%
79 | Clc1ccc(Nc2c3c(nc4ncnn24)CCC3)cc1 | 8.29%
80 | Cc1nn(C)c(C)c1/C=N/NC(=O)c1csc2ccccc12 | -2.45%
81 | O=C(c1ccco1)N1CCN(c2ccc([N+](=O)[O-])cn2)CC1 | -57.7%
